Measured values from PubChem BioAssay (EPA / NIEHS).
Records with an inconclusive call do not appear. Calls of active or inactive are those of the source. How the source made its calls: active means hit-call score of the fitted dose curve at least 0.9, where 1 is the maximum; inconclusive means response in the unintended direction; inactive means score below 0.9.

Assays:
[1] = target: human Peroxisome Proliferator-activated Receptor alpha (PPARa), PPARA (gene 5465) (UniProt Q07869); assay: ATG_PPARa_TRANS: Attagene TRANS-FACTORIAL HepG2 Assay for human Peroxisome Proliferator-activated Receptor alpha (PPARa) (AID 2283001);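 on AC50: potency for gain of reporter signal over DMSO so agonist or activator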
Summary of the method: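 Measures transcriptional activity of an exogenous chimeric PPARa-Gal4 protein in transiently transfected HepG2 cells after 24 h dosing. Reporter mRNA quantified via RT-PCR and capillary electrophoresis; DMSO served as negative control.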

[2] = target: human Peroxisome Proliferator-activated Receptor delta (PPARd), PPARD (gene 5467) (UniProt Q03181); assay: ATG_PPARd_TRANS: Attagene TRANS-FACTORIAL HepG2 Assay for human Peroxisome Proliferator-activated Receptor delta (PPARd) (AID 2283002)
Summary of the method: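 HepG2 cells transiently transfected with GAL4-UAS multiplexed reporter units driven by exogenous chimeric NR-GAL4 proteins; 24 h compound exposure. Reporter mRNA measured by RT-PCR, 6-FAM primer extension, HpaI digestion and capillary electrophoresis; gain of signal fitted relative to DMSO.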

[3] = target: Peroxisome proliferator-activated receptor gamma (Homo sapiens) (UniProt P37231); assay: ATG_PPARg_TRANS: Attagene TRANS-FACTORIAL HepG2 Assay for human Peroxisome Proliferator-activated Receptor-gamma (PPARg) (AID 2283007)
Summary of the method: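 HepG2 cells transiently transfected with multiplexed GAL4-UAS reporter units and exogenous chimeric NR-Gal4 proteins; reporter mRNA quantified after 24 h compound exposure by RT-PCR, fluorescent labelling, HpaI digestion and capillary electrophoresis; gain-of-signal fitted versus DMSO baseline.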

[4] = target: Nuclear receptor subfamily 1 group I member 2 (Homo sapiens) (UniProt O75469); assay: ATG_PXR_TRANS: Attagene TRANS-FACTORIAL HepG2 Assay for human Pregnane X Receptor (PXR) (AID 2283008)
Summary of the method: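 HepG2 cells transiently transfected with multiple reporter units, here a PXR-GAL4 chimera driving a GAL4-UAS reporter; 24 h compound exposure. Reporter mRNA measured by RT-PCR, FAM labelling and capillary electrophoresis; gain of signal fitted against DMSO baseline.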

[5] = target: human RAR-related Orphan Receptor gamma (RORg), RORC (gene 6097) (UniProt P51449); assay: ATG_RORg_TRANS: Attagene TRANS-FACTORIAL HepG2 Assay for human RAR-related Orphan Receptor gamma (RORg) (AID 2283011)
Summary of the method: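 Readout: reporter transcript induction (RT-PCR, fluorescent primer extension, capillary electrophoresis) after 24 h compound exposure of transiently transfected HepG2 cells carrying a RORg-Gal4 chimera and GAL4-UAS reporters; DMSO served as baseline, with increasing signal fitted.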

[6] = target: human Retinoid X Receptor beta (RXRb), RXRB (gene 6257) (UniProt P28702); assay: ATG_RXRb_TRANS: Attagene TRANS-FACTORIAL HepG2 Assay for human Retinoid X Receptor beta (RXRb) (AID 2283013)
Summary of the method: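 HepG2 cells transiently transfected with multiplexed reporter units driven by GAL4-UAS and exogenous chimeric NR-Gal4 proteins; treated 24 h. Reporter mRNA measured by RT-PCR, 6-FAM labelling and capillary electrophoresis; gain-of-signal fitted versus DMSO baseline.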

[7] = target: human Thyroid Receptor alpha (THRa1), THRA (gene 7067) (UniProt P10827); assay: ATG_THRa1_TRANS: Attagene TRANS-FACTORIAL HepG2 Assay for human Thyroid Receptor alpha (THRa1) (AID 2283014)
Summary of the method: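 HepG2 cells transiently transfected with multiplexed GAL4-UAS reporter units for exogenous chimeric THRa1-Gal4; reporter mRNA measured 24 h after dosing by RT-PCR, 6-FAM labelling, HpaI digestion and capillary electrophoresis. Gain-of-signal fitted versus DMSO baseline.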

[8] = target: Retinoic acid receptor RXR-alpha (Homo sapiens) (UniProt P19793); assay: ATG_RXRa_TRANS: Attagene TRANS-FACTORIAL HepG2 Assay for human Retinoid X Receptor alpha (RXRa) (AID 2283012)
Summary of the method: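 HepG2 cells transiently transfected with multiplexed GAL4-UAS reporter units and chimeric NR-GAL4 fusions, dosed 24 h. Reporter mRNA measured by RT-PCR, FAM labelling, HpaI digestion and capillary electrophoresis; gain-of-signal fitted relative to DMSO baseline.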

[9] = target: human RAR-related Orphan Receptor beta (RORb), RORB (gene 6096) (UniProt Q92753); assay: ATG_RORb_TRANS: Attagene TRANS-FACTORIAL HepG2 Assay for human RAR-related Orphan Receptor beta (RORb) (AID 2283010)
Summary of the method: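 HepG2 cells were transiently transfected with multiplexed GAL4-UAS reporter units expressing chimeric nuclear receptor–GAL4 proteins, then dosed for 24 h. Reporter mRNA was quantified by RT-PCR with fluorescent labelling and capillary electrophoresis; gain of signal was fitted relative to DMSO.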

human RAR-related Orphan Receptor beta (RORb), RORB (gene 6096), sequence (Q92753 whole entry, looked up, the tested form may be a part): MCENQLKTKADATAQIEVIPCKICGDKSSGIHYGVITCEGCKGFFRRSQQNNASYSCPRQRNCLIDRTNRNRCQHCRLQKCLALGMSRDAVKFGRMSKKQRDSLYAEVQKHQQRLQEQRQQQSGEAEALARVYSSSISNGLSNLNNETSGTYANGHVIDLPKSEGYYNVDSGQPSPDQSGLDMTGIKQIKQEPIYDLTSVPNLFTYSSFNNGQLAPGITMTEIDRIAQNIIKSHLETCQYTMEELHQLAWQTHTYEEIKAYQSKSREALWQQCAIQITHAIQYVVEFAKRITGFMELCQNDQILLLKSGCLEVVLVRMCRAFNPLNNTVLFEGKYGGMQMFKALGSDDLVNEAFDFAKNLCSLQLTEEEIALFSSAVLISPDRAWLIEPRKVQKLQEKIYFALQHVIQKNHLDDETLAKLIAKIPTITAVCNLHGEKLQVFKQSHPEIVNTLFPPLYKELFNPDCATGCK
Peroxisome proliferator-activated receptor gamma (Homo sapiens), sequence (P37231 whole entry, looked up, the tested form may be a part): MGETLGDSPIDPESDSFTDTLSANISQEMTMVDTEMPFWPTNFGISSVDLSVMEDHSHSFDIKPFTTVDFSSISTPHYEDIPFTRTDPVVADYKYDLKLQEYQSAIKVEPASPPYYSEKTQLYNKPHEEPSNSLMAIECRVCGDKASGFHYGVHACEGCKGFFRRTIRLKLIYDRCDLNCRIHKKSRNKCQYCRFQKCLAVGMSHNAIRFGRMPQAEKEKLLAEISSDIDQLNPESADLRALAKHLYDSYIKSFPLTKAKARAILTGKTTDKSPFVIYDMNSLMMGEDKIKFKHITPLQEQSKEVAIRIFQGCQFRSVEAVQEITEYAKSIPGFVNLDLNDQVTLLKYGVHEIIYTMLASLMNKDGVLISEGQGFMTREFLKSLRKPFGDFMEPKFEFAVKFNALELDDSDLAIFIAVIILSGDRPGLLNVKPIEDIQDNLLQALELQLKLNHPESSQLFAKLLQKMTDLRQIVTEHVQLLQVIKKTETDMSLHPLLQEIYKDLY
human Thyroid Receptor alpha (THRa1), THRA (gene 7067), sequence (P10827 whole entry, looked up, the tested form may be a part): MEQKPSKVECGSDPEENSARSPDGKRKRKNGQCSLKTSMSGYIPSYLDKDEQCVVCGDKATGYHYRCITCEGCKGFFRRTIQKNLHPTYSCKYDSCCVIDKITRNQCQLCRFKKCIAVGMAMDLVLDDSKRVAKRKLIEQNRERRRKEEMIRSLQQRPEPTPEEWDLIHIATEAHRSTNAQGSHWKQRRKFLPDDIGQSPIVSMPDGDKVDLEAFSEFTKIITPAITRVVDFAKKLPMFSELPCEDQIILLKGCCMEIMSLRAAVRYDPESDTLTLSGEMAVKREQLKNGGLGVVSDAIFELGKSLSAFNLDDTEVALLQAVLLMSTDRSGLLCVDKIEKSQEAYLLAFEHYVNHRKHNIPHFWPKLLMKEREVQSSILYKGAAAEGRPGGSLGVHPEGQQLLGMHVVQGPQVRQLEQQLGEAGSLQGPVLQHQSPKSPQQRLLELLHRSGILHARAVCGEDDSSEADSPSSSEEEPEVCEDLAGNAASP
human Peroxisome Proliferator-activated Receptor alpha (PPARa), PPARA (gene 5465), sequence (Q07869 whole entry, looked up, the tested form may be a part): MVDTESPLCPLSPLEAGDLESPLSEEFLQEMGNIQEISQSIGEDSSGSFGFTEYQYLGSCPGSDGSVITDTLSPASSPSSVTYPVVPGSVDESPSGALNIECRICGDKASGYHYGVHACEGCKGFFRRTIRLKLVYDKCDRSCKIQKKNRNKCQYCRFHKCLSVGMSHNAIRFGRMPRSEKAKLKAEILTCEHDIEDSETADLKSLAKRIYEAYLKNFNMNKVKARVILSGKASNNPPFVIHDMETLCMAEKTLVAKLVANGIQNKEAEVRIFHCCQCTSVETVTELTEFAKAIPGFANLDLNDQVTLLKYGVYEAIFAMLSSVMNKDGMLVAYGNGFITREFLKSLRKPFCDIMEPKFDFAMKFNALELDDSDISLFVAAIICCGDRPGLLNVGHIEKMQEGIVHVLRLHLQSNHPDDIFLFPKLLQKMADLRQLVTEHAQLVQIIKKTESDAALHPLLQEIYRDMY
human Retinoid X Receptor beta (RXRb), RXRB (gene 6257), sequence (P28702 whole entry, looked up, the tested form may be a part): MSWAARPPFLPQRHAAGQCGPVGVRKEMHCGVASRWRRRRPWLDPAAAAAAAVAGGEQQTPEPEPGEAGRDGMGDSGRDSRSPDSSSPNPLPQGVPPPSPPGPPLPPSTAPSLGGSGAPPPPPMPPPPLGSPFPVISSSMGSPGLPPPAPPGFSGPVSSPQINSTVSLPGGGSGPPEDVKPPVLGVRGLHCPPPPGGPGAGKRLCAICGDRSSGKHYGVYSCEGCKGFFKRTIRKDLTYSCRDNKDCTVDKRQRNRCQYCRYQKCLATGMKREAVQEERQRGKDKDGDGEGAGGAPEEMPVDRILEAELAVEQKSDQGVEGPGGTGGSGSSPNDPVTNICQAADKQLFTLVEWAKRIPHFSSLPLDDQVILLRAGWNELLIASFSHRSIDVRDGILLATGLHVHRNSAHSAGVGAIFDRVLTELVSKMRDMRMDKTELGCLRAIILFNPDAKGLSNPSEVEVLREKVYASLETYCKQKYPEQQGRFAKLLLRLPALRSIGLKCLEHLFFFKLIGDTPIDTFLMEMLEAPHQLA
Retinoic acid receptor RXR-alpha (Homo sapiens), sequence (P19793 whole entry, looked up, the tested form may be a part): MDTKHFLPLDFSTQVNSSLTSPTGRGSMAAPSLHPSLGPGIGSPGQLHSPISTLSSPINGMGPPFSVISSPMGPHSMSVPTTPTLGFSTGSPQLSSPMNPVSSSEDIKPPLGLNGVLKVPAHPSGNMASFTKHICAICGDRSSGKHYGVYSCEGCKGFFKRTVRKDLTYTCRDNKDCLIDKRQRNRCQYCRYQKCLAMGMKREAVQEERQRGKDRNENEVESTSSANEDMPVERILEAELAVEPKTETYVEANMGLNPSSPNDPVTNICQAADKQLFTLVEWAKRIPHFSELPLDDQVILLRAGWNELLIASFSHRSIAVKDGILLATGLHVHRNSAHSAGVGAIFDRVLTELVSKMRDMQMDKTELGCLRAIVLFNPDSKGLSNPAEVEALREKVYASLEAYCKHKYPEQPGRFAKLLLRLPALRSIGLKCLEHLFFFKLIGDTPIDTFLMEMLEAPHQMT
Nuclear receptor subfamily 1 group I member 2 (Homo sapiens), sequence (O75469 whole entry, looked up, the tested form may be a part): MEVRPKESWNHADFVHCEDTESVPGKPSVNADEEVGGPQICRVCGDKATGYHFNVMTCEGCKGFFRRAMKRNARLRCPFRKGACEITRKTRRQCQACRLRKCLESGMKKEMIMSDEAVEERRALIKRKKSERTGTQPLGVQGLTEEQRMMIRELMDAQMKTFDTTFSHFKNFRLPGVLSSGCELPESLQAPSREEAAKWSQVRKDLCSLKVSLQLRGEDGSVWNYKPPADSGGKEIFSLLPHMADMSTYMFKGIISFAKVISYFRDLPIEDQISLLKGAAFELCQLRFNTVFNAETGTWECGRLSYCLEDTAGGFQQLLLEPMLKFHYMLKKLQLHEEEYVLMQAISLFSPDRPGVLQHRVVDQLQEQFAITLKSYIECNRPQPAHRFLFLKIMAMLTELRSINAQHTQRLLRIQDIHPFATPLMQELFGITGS
human Peroxisome Proliferator-activated Receptor delta (PPARd), PPARD (gene 5467), sequence (Q03181 whole entry, looked up, the tested form may be a part): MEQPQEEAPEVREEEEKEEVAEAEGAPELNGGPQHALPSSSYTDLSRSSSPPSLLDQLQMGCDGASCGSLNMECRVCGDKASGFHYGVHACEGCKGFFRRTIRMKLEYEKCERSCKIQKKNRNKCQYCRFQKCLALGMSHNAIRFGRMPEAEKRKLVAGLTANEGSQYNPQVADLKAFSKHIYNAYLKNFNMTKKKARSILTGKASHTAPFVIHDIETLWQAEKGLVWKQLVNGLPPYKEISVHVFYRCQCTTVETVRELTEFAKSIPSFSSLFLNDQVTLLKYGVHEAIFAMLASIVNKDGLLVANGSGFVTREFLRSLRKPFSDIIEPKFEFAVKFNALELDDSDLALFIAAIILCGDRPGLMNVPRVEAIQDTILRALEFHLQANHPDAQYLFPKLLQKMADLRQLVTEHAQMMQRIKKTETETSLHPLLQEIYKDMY
human RAR-related Orphan Receptor gamma (RORg), RORC (gene 6097), sequence (P51449 whole entry, looked up, the tested form may be a part): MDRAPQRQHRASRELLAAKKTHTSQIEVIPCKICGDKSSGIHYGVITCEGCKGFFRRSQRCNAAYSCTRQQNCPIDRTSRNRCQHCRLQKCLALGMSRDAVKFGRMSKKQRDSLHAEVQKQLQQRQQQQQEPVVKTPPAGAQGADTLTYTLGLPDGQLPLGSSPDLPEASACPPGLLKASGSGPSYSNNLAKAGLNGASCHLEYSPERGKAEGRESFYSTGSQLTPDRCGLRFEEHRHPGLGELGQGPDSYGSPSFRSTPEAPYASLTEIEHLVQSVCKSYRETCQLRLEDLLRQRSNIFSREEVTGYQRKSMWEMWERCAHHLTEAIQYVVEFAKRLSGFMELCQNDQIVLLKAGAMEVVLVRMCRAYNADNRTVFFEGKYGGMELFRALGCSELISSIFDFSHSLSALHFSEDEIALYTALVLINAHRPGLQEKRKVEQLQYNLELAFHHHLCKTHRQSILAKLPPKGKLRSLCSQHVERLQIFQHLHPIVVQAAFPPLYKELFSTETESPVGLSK

Structure (SMILES) | outcome [1] | outcome [2] | outcome [3] | outcome [4] | outcome [5] | outcome [6] | outcome [7] | AC50 [3] | outcome [8] | outcome [9] | AC50 [1] | AC50 [4]
OC1C(O)C(O)C(O)C(O)C1O (configuration not stated) | inactive | inactive | inactive | inactive | inactive | inactive | inactive | – | – | – | – | –
O=Cc1ccc(Cl)c([N+](=O)[O-])c1 | inactive | inactive | – | – | inactive | – | inactive | 100 µM (active) | inactive | – | – | –
N#Cc1ccccc1 | inactive | inactive | inactive | inactive | inactive | – | – | – | inactive | – | – | –
CCCCCCC#CC(=O)OC | inactive | inactive | – | inactive | – | – | inactive | 5.61 µM (active) | inactive | inactive | – | –
CCC(=O)OCCC(C)CCC=C(C)C (configuration not stated) | inactive | inactive | inactive | inactive | – | inactive | – | – | – | – | – | –
CCCCCCCCCCCCCCCC(=O)OC[C@H](O)[C@H]1OC(=O)C(O)=C1O | inactive | inactive | inactive | – | inactive | inactive | inactive | – | inactive | – | – | –
CCCCCCCCCCC(CO)CCCCCCCC (configuration not stated) | inactive | inactive | inactive | inactive | – | – | inactive | – | – | inactive | – | –
O=C[C@@H](O)[C@H](O)[C@H](O)CO | inactive | inactive | inactive | – | – | – | inactive | – | inactive | inactive | – | –
C=CC(=O)OCC(O)COc1ccccc1 (configuration not stated) | – | inactive | – | – | inactive | inactive | inactive | 3.66 µM (active) | – | – | 17.3 µM (active) | 61 µM (active)
